# Experimental data from PubChem BioAssay (EPA / NIEHS).
# Inconclusive results are not listed. Active and inactive are the calls of the source. How the source made its calls: active means hit-call score of the fitted dose curve at least 0.9, where 1 is the maximum; inconclusive means response in the unintended direction; inactive means score below 0.9.
# How the values were obtained:
# [1] = biological target: bovine Dopamine Receptor (DR), Non-selective Binding, DRD1 (gene 281125) (UniProt Q95136); test: NVS_GPCR_bDR_NonSelective: NovaScreen (NVS) G Protein-Coupled Receptor Assay for bovine Dopamine Receptor (DR), Non-selective Binding (AID 2283241)
# Method in brief: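 Filter-based radioligand binding with bovine striatal membrane, incubated 1 h; DMSO as negative baseline. Initial duplicate single-point test at 25 uM preceded concentration series for actives.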
# [2] = system: bovine Histamine 1 Receptor (H1), gene 281231; test: NVS_GPCR_bH1: NovaScreen (NVS) G Protein-Coupled Receptor Assay for bovine Histamine 1 Receptor (H1) (AID 2283246)
# Method in brief: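 Hits from a 25 uM duplicate primary screen were retested in concentration series (top 50 uM); binding measured as scintillation-counted displacement of radioligand from bovine cerebellar membranes after 1 h, normalised to DMSO.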
# [3] = system: guinea pig Muscarinic, Peripheral (Mperiperal) Receptor, Non-selective Binding, gene 100379235; test: NVS_GPCR_gMPeripheral_NonSelective: NovaScreen (NVS) G Protein-Coupled Receptor Assay for guinea pig Muscarinic, Peripheral (Mperiperal) Receptor, Non-selective Binding (AID 2283250)
# Method in brief: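 Screened in duplicate at 25 uM, hits retested in concentration series to 50 uM max, using bladder membrane radioligand displacement from guinea pig. Filtration and scintillation counting 1 h post-dose, fitted relative to DMSO.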
# [4] = biological target: human Serotonin, 5-Hydroxytryptamine Receptor 5A (5HT5A), HTR5A (gene 3361) (UniProt P47898); test: NVS_GPCR_h5HT5A: NovaScreen (NVS) G Protein-Coupled Receptor Assay for human Serotonin, 5-Hydroxytryptamine Receptor 5A (5HT5A) (AID 2283251)
# Method in brief: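 Membranes from HEK293 cells, radioligand binding read by filtration and scintillation after 1 h. Single-concentration duplicate testing at 25 uM, then concentration-response for actives; positive-direction fitting relative to DMSO.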
# [5] = biological target: guinea pig Opioid, Kappa 1 Receptor (OpiateK), OPRK1 (gene 100135587) (UniProt P41144); test: NVS_GPCR_gOpiateK: NovaScreen (NVS) G Protein-Coupled Receptor Assay for guinea pig Opioid, Kappa 1 Receptor (OpiateK) (AID 2283252);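 further: radioligand displacement from kappa opioid receptor in guinea pig cerebellar membranes; active means reduced radioligand binding relative to DMSO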
# Method in brief: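 Cell-free tissue prep: guinea pig cerebellar membranes, radioligand displacement, 2 h incubation. Readout: filtration plus scintillation counting. Primary single-point 25 uM duplicate; actives retested in concentration series; DMSO negative control.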
# [6] = biological target: human Serotonin, 5-Hydroxytryptamine Receptor 6 (5HT6), HTR6 (gene 3362) (UniProt P50406); test: NVS_GPCR_h5HT6: NovaScreen (NVS) G Protein-Coupled Receptor Assay for human Serotonin, 5-Hydroxytryptamine Receptor 6 (5HT6) (AID 2283253)
# Method in brief: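 Filter scintillation counting of radioligand displacement from HEK293-expressed 5HT6, 1 hour post-dose, with loss of signal relative to DMSO. Single 25 uM duplicates first, with concentration series for confirmation.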
# [7] = biological target: human Adrenergic, Alpha 2A Receptor (Adra2A), ADRA2A (gene 150) (UniProt P08913); test: NVS_GPCR_hAdra2A: NovaScreen (NVS) G Protein-Coupled Receptor Assay for human Adrenergic, Alpha 2A Receptor (Adra2A) (AID 2283257)
# Method in brief: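 Displacement of a specific radioligand from HT29 membrane protein was counted by filter scintillation after 1 h. Compounds were screened in duplicate at 25 uM, and actives were retested in concentration series. Fitting was positive-direction against DMSO.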
# [8] = biological target: human Adrenergic, Alpha 2c Receptor (Adra2C), ADRA2C (gene 152) (UniProt P18825); test: NVS_GPCR_hAdra2C: NovaScreen (NVS) G Protein-Coupled Receptor Assay for human Adrenergic, Alpha 2c Receptor (Adra2C) (AID 2283259)
# Method in brief: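 Screened first in duplicate at 25 uM, with actives then run as concentration series. Membranes from Sf9 cells were exposed for 1 h, and displacement of radioligand was counted after filtration, using DMSO as baseline.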
# [9] = biological target: human Adrenergic, Beta 3 Receptor (Adrb3), ADRB3 (gene 155) (UniProt P13945); test: NVS_GPCR_hAdrb3: NovaScreen (NVS) G Protein-Coupled Receptor Assay for human Adrenergic, Beta 3 Receptor (Adrb3) (AID 2283262)
# Method in brief: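 A cell-free filter binding assay read by scintillation counting, with displacement of a specific radioligand measured after 1 hour. The receptor source was SK-N-MC extracts (cells pretreated with isoproterenol and 8-bromo-cAMP). Compounds were first tested at 25 uM in duplicate and then in concentration series.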
# [10] = biological target: human Serotonin, 5-Hydroxytryptamine Receptor 2A (5HT2A), HTR2A (gene 3356) (UniProt P28223); test: NVS_GPCR_h5HT2A: NovaScreen (NVS) G Protein-Coupled Receptor Assay for human Serotonin, 5-Hydroxytryptamine Receptor 2A (5HT2A) (AID 2283249)
# Method in brief: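 Radioligand displacement on human cortex tissue extract, counted by filtration and scintillation 1.5 h post-dosing. Initial single-concentration screen at 25 uM in duplicate, concentration series in follow-up; DMSO as baseline.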
# [11] = system: guinea pig Leukotriene B4 Receptor (LTB4), gene 100379538; test: NVS_GPCR_gLTB4: NovaScreen (NVS) G Protein-Coupled Receptor Assay for guinea pig Leukotriene B4 Receptor (LTB4) (AID 2283247)
# Method in brief: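 Membranes from guinea pig spleen incubated 2 h with radioligand and compound; bound counts measured by filtration and scintillation. Screened first at 25 uM in duplicate, then actives titrated to a 50 uM top concentration relative to DMSO.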
# [12] = biological target: Adenosine receptor A1 (Bos taurus) (UniProt P28190); test: NVS_GPCR_bAdoR_NonSelective: NovaScreen (NVS) G Protein-Coupled Receptor Assay for bovine Adenosine Receptor (AdoR), Non-selective Binding (AID 2283244)
# Method in brief: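 Cell-free binding with membranes from bovine striatum: radioligand displaced by test chemical, read after 1 h by filtration and scintillation. Single-point 25 uM duplicate primary, 50 uM top concentration in follow-up curves, DMSO baseline.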
# [13] = biological target: human Adenosine A2a Receptor (AdoRA2a), ADORA2A (gene 135) (UniProt P29274); test: NVS_GPCR_hAdoRA2a: NovaScreen (NVS) G Protein-Coupled Receptor Assay for human Adenosine A2a Receptor (AdoRA2a) (AID 2283256)
# Method in brief: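 Compounds screened in duplicate at 25 uM, with actives followed up in concentration series, for displacement of a radioligand from HEK293-derived receptor protein. Bound counts read by filter scintillation at 1.5 hours, DMSO as baseline.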
# [14] = biological target: human Serotonin, 5-Hydroxytryptamine Receptor 7 (5HT7), HTR7 (gene 3363) (UniProt P34969); test: NVS_GPCR_h5HT7: NovaScreen (NVS) G Protein-Coupled Receptor Assay for human Serotonin, 5-Hydroxytryptamine Receptor 7 (5HT7) (AID 2283255);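 further: hits reduce specific radioligand binding relative to DMSO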
# Method in brief: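 Filter-bound radioactivity counted after 1 h, with loss of specific radioligand binding fitted against DMSO. Membrane protein came from CHO cells expressing human 5HT7. Chemicals were tested first at 25 uM in duplicate, then in concentration series if active.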
# [15] = biological target: human Adenosine A1 Receptor (AdoRA1), ADORA1 (gene 134) (UniProt P30542); test: NVS_GPCR_hAdoRA1: NovaScreen (NVS) G Protein-Coupled Receptor Assay for human Adenosine A1 Receptor (AdoRA1) (AID 2283254)
# Method in brief: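 Each chemical is first tested twice at 25 uM, actives later in dilution series, against a radioligand bound to human cortex membranes; after 1 h, filter-retained counts are compared with DMSO controls, lower signal indicating displacement.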
# [16] = biological target: Type-1 angiotensin II receptor (Homo sapiens) (UniProt P30556); test: NVS_GPCR_hAT1: NovaScreen (NVS) G Protein-Coupled Receptor Assay for human Angiotensin II receptor type 1 (AT1) (AID 2283263)
# Method in brief: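 Hits from a 25 uM duplicate screen (threshold e.g. 30% inhibition) were run in concentration-response with 50 uM top concentration. Displacement of specific radioligand from KAN-TS membrane preparations measured after 3 h by filter scintillation, DMSO as baseline.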
# [17] = biological target: human Adrenergic, Beta 1 Receptor (Adrb1), ADRB1 (gene 153) (UniProt P08588); test: NVS_GPCR_hAdrb1: NovaScreen (NVS) G Protein-Coupled Receptor Assay for human Adrenergic, Beta 1 Receptor (Adrb1) (AID 2283258)
# Method in brief: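 Membranes/protein extracted from human neuroepithelioma cells, radioligand competition binding read by filtration and scintillation 2 h post-dose. Single 25 uM duplicate screen, then concentration-response follow-up; DMSO as negative control.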
# [18] = biological target: Beta-2 adrenergic receptor (Homo sapiens) (UniProt P07550); test: NVS_GPCR_hAdrb2: NovaScreen (NVS) G Protein-Coupled Receptor Assay for human Adrenergic, Beta 2 Receptor (Adrb2) (AID 2283261)
# Method in brief: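 Compounds screened in duplicate at 25 uM, then actives in concentration series. Human beta-2 receptor from CHO material, cell-free; radioligand displacement after 1 h measured by filtration and scintillation against DMSO baseline.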
# Chain of human Adrenergic, Beta 3 Receptor (Adrb3), ADRB3 (gene 155) (P13945 whole entry, looked up): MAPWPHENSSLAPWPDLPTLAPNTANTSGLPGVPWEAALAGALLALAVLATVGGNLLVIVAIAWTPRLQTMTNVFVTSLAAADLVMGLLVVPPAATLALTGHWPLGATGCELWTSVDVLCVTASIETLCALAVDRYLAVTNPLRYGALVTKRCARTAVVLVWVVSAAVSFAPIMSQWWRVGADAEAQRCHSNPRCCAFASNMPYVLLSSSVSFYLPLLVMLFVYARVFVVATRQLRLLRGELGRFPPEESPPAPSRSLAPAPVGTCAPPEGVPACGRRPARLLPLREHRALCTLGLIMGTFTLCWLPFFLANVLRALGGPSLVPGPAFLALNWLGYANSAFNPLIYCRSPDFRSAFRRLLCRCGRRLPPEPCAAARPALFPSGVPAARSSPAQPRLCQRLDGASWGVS
# Chain of human Serotonin, 5-Hydroxytryptamine Receptor 2A (5HT2A), HTR2A (gene 3356) (P28223 whole entry, looked up): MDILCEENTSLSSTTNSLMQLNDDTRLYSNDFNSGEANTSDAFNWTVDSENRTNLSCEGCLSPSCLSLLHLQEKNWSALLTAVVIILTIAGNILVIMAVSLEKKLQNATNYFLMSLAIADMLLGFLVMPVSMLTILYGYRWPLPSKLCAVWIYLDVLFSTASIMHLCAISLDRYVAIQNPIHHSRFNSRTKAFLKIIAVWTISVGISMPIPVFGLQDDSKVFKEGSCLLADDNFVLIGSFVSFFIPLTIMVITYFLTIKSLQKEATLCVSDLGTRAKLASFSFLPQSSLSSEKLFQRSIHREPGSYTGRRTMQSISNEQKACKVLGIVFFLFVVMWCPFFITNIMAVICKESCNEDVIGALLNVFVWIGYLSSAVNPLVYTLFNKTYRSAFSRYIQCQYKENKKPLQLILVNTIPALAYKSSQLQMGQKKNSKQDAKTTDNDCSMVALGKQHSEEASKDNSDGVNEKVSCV
# Chain of human Adrenergic, Alpha 2c Receptor (Adra2C), ADRA2C (gene 152) (P18825 whole entry, looked up): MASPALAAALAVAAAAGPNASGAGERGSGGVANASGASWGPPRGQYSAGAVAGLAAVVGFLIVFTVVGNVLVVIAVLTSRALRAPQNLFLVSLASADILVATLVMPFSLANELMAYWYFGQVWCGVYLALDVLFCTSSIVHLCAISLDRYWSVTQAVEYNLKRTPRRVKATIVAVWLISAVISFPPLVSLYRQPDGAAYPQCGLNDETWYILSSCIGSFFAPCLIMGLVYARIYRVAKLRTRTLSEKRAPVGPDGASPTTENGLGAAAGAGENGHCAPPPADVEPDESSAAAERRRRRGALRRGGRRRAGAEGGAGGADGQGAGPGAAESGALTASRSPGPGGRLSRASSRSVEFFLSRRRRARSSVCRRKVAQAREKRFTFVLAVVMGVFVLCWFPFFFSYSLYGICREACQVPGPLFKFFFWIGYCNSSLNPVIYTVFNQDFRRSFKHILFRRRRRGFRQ
# Chain of human Adenosine A2a Receptor (AdoRA2a), ADORA2A (gene 135) (P29274 whole entry, looked up): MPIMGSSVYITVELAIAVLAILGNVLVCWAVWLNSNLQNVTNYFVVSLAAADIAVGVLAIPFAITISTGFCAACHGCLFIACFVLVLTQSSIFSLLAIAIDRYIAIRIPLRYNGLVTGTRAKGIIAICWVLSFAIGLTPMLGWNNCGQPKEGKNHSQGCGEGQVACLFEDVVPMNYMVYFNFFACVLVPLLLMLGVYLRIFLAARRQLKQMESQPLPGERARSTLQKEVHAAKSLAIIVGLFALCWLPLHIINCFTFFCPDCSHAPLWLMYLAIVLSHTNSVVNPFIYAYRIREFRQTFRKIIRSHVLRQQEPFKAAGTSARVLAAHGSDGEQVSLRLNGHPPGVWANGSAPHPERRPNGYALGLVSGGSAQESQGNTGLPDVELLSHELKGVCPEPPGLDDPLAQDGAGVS
# Chain of human Adrenergic, Beta 1 Receptor (Adrb1), ADRB1 (gene 153) (P08588 whole entry, looked up): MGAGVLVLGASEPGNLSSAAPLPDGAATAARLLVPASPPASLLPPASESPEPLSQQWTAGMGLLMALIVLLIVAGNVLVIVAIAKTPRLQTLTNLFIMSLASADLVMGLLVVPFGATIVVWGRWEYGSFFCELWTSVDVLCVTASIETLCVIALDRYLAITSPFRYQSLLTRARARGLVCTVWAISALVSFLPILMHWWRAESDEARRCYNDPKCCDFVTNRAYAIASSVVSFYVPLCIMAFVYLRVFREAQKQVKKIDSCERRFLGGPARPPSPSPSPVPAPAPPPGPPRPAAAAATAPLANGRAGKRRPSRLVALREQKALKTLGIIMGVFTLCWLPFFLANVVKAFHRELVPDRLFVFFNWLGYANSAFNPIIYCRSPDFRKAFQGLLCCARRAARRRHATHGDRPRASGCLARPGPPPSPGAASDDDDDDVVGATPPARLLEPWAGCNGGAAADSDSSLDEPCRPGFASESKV
# Chain of human Adrenergic, Alpha 2A Receptor (Adra2A), ADRA2A (gene 150) (P08913 whole entry, looked up): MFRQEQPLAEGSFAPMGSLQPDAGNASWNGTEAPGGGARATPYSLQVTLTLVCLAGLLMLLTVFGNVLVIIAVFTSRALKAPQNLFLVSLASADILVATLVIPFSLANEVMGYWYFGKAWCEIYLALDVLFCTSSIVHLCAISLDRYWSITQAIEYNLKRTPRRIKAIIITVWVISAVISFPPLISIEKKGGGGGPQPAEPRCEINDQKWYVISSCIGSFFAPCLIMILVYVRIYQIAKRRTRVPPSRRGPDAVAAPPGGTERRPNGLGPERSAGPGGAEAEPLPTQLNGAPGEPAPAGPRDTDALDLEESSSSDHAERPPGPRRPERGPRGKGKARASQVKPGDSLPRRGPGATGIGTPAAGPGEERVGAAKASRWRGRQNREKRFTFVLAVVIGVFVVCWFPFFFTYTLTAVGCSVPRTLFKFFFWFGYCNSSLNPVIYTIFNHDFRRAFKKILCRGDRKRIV
# Chain of human Serotonin, 5-Hydroxytryptamine Receptor 6 (5HT6), HTR6 (gene 3362) (P50406 whole entry, looked up): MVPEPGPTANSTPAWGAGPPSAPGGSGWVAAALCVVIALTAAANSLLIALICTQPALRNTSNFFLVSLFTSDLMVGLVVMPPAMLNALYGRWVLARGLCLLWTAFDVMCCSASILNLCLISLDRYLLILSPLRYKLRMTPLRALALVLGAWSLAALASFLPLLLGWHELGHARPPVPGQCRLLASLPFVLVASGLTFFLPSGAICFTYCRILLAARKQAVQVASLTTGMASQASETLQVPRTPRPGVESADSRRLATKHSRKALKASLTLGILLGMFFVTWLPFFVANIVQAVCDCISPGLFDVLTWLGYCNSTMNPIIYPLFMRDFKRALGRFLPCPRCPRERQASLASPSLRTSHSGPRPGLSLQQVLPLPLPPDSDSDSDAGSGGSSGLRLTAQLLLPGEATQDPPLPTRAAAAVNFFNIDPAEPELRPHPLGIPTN
# Chain of human Adenosine A1 Receptor (AdoRA1), ADORA1 (gene 134) (P30542 whole entry, looked up): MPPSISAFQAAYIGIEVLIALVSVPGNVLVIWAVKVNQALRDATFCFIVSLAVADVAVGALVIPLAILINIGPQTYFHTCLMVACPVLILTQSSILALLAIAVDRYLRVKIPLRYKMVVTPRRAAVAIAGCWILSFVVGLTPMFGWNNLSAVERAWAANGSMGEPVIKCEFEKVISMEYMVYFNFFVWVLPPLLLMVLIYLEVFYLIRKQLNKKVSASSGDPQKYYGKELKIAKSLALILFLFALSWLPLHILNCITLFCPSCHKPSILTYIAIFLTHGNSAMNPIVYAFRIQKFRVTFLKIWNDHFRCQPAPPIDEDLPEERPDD
# Chain of human Serotonin, 5-Hydroxytryptamine Receptor 7 (5HT7), HTR7 (gene 3363) (P34969 whole entry, looked up): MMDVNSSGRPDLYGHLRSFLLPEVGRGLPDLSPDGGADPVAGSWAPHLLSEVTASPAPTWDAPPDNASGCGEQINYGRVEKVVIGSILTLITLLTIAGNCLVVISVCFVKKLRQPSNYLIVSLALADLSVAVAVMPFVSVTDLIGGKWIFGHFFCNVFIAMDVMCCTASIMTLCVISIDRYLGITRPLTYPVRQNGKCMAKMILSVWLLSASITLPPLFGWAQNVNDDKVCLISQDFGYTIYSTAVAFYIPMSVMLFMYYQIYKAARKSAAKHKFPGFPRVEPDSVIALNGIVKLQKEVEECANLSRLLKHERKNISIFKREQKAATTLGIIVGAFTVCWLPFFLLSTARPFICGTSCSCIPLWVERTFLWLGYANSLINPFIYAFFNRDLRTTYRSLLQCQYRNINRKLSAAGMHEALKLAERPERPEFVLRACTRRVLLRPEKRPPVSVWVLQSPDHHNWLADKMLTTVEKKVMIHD
# Chain of guinea pig Opioid, Kappa 1 Receptor (OpiateK), OPRK1 (gene 100135587) (P41144 whole entry, looked up): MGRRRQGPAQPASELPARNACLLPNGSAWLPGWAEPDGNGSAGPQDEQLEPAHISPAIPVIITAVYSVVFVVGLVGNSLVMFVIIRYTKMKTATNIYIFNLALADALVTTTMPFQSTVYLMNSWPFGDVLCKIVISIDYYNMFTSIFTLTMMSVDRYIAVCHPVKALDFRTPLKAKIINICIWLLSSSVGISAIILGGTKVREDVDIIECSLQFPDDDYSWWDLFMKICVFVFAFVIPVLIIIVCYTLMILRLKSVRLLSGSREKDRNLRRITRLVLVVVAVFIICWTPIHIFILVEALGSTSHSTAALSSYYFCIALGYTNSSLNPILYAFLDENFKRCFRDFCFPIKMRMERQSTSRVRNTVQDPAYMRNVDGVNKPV
# Chain of human Serotonin, 5-Hydroxytryptamine Receptor 5A (5HT5A), HTR5A (gene 3361) (P47898 whole entry, looked up): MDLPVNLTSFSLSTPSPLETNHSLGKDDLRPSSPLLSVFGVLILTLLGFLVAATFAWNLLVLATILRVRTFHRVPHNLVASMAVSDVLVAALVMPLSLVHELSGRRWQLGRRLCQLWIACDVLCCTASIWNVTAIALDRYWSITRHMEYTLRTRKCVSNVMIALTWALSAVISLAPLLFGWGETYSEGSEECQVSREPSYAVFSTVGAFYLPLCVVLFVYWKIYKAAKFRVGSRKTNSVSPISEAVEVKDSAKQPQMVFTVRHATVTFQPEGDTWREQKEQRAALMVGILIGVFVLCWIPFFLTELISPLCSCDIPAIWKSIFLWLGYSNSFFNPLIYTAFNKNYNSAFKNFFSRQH
compound,measurement,setting,value
COc1ccc(OC(F)(F)F)cc1CN[C@H]1CCCN[C@H]1c1ccccc1,AC50,[1],8.68 µM (active)
same,AC50,[2],7.82 µM (active)
same,AC50,[3],25 µM (active)
same,outcome,[4],inactive
same,AC50,[5],25 µM (active)
same,AC50,[6],9.71 µM (active)
same,AC50,[7],13.4 µM (active)
same,AC50,[8],10.6 µM (active)
same,AC50,[9],20.5 µM (active)
CC(N)=O,outcome,[10],inactive
NC=O,outcome,[11],inactive
Cc1cc(SC2=C(O)C[C@@](CCc3ccc(N)cc3)(C(C)C)OC2=O)c(C(C)(C)C)cc1CO,outcome,[12],inactive
CN(C)C(=O)NC1(c2ccccc2)CCN(CC[C@@]2(c3ccc(F)c(F)c3)CN(C(=O)c3ccccc3)CCO2)CC1,AC50,[1],6.51 µM (active)
same,outcome,[12],inactive
same,AC50,[10],13.1 µM (active)
same,outcome,[3],inactive
same,AC50,[5],3.94 µM (active)
same,AC50,[13],23.5 µM (active)
CC(C)(O)c1ccc(CNC(=O)c2cccnc2Oc2ccc(F)cc2)cc1,AC50,[11],4.68 µM (active)
same,outcome,[10],inactive
same,outcome,[5],inactive
O=C1CCCCC1,outcome,[5],inactive
Cc1cc(Cc2ccc(N)c(C)c2)ccc1N,outcome,[4],inactive
same,outcome,[13],inactive
CSc1ccc(Oc2ccc(S(N)(=O)=O)cc2CN(C)C)cc1C,AC50,[10],13.4 µM (active)
same,AC50,[4],7.53 µM (active)
same,AC50,[5],13.5 µM (active)
same,AC50,[6],2.79 µM (active)
same,AC50,[14],12.5 µM (active)
same,AC50,[7],0.263 µM (active)
same,AC50,[8],5.83 µM (active)
same,outcome,[9],inactive
CCCCCCCCCC[N+](C)(C)[O-],outcome,[9],inactive
CCC(C)N(C)C(=O)c1cc2ccccc2c(-c2ccccc2Cl)n1 (stereo not given),outcome,[10],inactive
same,AC50,[4],15.9 µM (active)
same,AC50,[5],1.91 µM (active)
same,AC50,[15],6.11 µM (active)
same,AC50,[13],7.37 µM (active)
same,AC50,[16],15.9 µM (active)
CC(C)c1cccc(C(C)C)c1,outcome,[17],inactive
NC(=Nc1ccccc1)Nc1ccccc1,outcome,[3],inactive
same,AC50,[5],25 µM (active)
same,AC50,[14],11.8 µM (active)
CCCC[C@H]1CN(CC2CCOCC2)C(=O)OC12CCN(C1(C)CCN(C(=O)c3c(C)ncnc3C)CC1)CC2,AC50,[3],3.04 µM (active)
C=CCc1ccc(OC)c(OC)c1,outcome,[10],inactive
CC1(C)C(=O)NC(=O)N1CO,outcome,[6],inactive
O=C1OC(c2ccc(O)cc2)(c2ccc(O)cc2)c2ccccc21,AC50,[5],4.09 µM (active)
same,AC50,[15],1.03 µM (active)
O=C(O)c1[nH]n(-c2ccc(S(=O)(=O)O)cc2)c(=O)c1N=Nc1ccc(S(=O)(=O)O)cc1,outcome,[4],inactive
same,AC50,[5],43.3 µM (active)
same,outcome,[14],inactive
same,outcome,[8],inactive
CC(C)(C)c1ccccc1,outcome,[14],inactive
C=CCCCCCCCCCCCC,outcome,[15],inactive
CCc1nc(N)nc(N)c1-c1ccc(Cl)cc1,outcome,[3],inactive
same,outcome,[4],inactive
same,AC50,[14],4.76 µM (active)
same,AC50,[7],4.81 µM (active)
same,outcome,[18],inactive
Cc1ccc(-c2cc(C(F)(F)F)nn2-c2ccc(S(N)(=O)=O)cc2)cc1,AC50,[17],4.96 µM (active)
CC(=O)O[C@]1(C(C)=O)CC[C@H]2[C@@H]3C=C(Cl)C4=CC(=O)[C@@H]5C[C@@H]5[C@]4(C)[C@H]3CC[C@@]21C,outcome,[4],inactive
COC(=O)[C@H]1[C@H]2C[C@@H]3c4[nH]c5cc(OC)ccc5c4CCN3C[C@H]2C[C@@H](OC(=O)c2cc(OC)c(OC)c(OC)c2)[C@@H]1OC,AC50,[18],12.1 µM (active)
CCCCCCC(CCCCCCCCCCC(=O)OCC(COC(C)=O)OC(C)=O)OC(C)=O (stereo not given),outcome,[17],inactive
Cn1cnc2c1c(=O)[nH]c(=O)n2C,outcome,[9],inactive
CCCCC(CC)COC(=O)CCCCCCCC(=O)OCC(CC)CCCC (stereo not given),outcome,[17],inactive
